Source: PubChem
Rows were chosen to be rich in hits. Some 3% of all compounds tested hit in one or more screens of this group.
Tau fibril FP = inhibitors of human tau fibril formation; Potency, µM (highest dose often 57.7 µM), usual class: inhibitors; AID 1468; P10636; 280,000 tested, 0.39% active; K18 P301L tau heparin fibrillization, Alexa594 FP, 6 h; further: nearly all actives have a fitted effect of over 55% in size
Target sequence (P10636 561-689 P618L limits assumed): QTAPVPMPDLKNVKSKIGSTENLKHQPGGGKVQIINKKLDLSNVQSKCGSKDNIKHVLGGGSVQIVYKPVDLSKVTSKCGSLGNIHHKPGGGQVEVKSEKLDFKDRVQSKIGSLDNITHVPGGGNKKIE
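FP of Alexa 594-tau after heparin (20 uM) induction. Substrate: human K18 P301L, 15 uM unlabeled, 0.24 uM labeled. Buffer 100 mM sodium acetate pH 7. 6 hr, 37 C.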
Tau fluor cs = counter-screen for tau fibril formation inhibitors | tau K18 P301L Alexa594 fluorescence, heparin fibrillization | Potency, µM (titrated, usually from 57.7 µM) | 280,000 tested, 0.93% active; further: nearly all actives have a fitted effect of over 55% in size
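Human K18 P301L tau (15 uM unlabeled plus 0.24 uM Alexa 594-labeled, final) in 100 mM sodium acetate pH 7 was mixed with compound and 20 uM heparin and incubated 6 hr at 37 C.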
FBPA coupling cs = inhibits coupling enzyme system, counter-screen for aldolase hits; activity change, negative = inhibition, % at 58.2 µM, hits read low; 290,000 tested, 0.67% active; coupling enzyme system counterscreen, AmpLite Red fluorescence; in the data active means activity change below about -30%
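Compounds tested against the coupling enzymes alone at 57.5 uM final; readout was AmpLite Red fluorescence (525/598 nm) after 20 min at RT.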
Tau ThT inhib = tau fibrillization inhibition (ThT binding); AID 1460; Potency, µM (highest dose often 57.4 µM), actives largely listed as inhibitors; recombinant tau K18 P301L (four-repeat tau fragment), heparin-induced fibrillization, ThT fluorescence; 270,000 tested, 2.1% active; further: nearly all actives have a fitted effect of over 55% in size
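K18 P301L tau (15 uM + 0.24 uM Alexa 594-tagged), heparin 20 uM, NaOAc pH 7, 6 h 37 C; ThT 30 uM, 1 h RT, ex 450/em 510 nm.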
KDM4E inh = inhibitors of human JMJD2E histone demethylase; 230,000 tested, 1.6% active; AID 2147; JMJD2E catalytic domain, FDH-coupled NADH fluorescence (FDH is formaldehyde dehydrogenase); Potency, µM (highest dose often 57.1 µM), usual class: inhibitors; B2RXH2; active means well fitted inhibition curve with a large enough effect, not every such curve was filed as active; inconclusive means small, poorly fitted or top-dose-only effect, or another doubt; inactive means no such curve, though single readings can be large or run the other way; further: nearly all actives have a fitted effect of over 50% in size
Target sequence (B2RXH2 1-337 limits assumed): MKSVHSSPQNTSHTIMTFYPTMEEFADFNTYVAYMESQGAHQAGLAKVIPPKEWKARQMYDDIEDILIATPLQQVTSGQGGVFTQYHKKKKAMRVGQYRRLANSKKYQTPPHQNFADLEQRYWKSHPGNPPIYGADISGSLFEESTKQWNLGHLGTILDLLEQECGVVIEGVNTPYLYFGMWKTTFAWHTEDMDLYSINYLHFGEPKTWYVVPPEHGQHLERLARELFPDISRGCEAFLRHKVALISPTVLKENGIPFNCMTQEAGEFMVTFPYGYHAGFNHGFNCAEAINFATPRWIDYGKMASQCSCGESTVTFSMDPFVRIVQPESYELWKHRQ
Hits are given with their value; n = inactive; u = inconclusive; x = no result shown; [ ] = remark or other dose. Unless noted, the call rests on the fitted dose curve; in most records, active means well fitted curve in the direction sought with a large enough effect; inconclusive means small, poorly fitted or top-dose-only effect, or another doubt; inactive means no such curve, though single readings can be large; an effect the other way counts as inactive or inconclusive.

SMILES	Tau fibril FP	Tau fluor cs	FBPA coupling cs	Tau ThT inhib	KDM4E inh
COC(=O)c1c(C)[nH]c(O)c1C=Nc1ccc(C#N)cc1	n	n	-35.6	n	n
CCCCNc1c2c3c(cccc3n(C)c1=O)C(=O)c1ccccc1-2	n	n	n	n	n
COc1cccc(Nc2nc(-c3cccc(N4C(=O)c5ccccc5C4=O)c3)cs2)c1	u	7.9µM[quencher]	n	u	n
COc1cc(OC)c(OC)cc1/C=C/c1nc2cc3ccccc3cc2c(=O)n1-c1ccccc1Br	n	u	x	n	x
COC(=O)c1ccc(O)c(Sc2cc(C(=O)OC)ccc2O)c1	n	u	n	u	u
Cc1c[nH]c2cccc(OCC(O)CNC(C)(C)C)c12 (configuration not stated)	u	n	-35	n	u
Cc1noc(C)c1-c1nccc(NCc2ccccc2)n1	x	x	n	x	x
O=C(NCc1ccco1)c1ccc2nc3sc4c(c3c(=O)n2c1)CCCC4	22µM	n	n	14µM	u
CCN(CC)c1ccc(/C=N/NC(=O)c2ccco2)cc1	n	u	n	u	u
Cn1c(C(=O)O)c(CC(=O)N2CCC(Cc3ccccc3)CC2)c2ccccc21	n	n	n	u	31.6µM
COc1ccc(/C=N/Nc2ncnc3sc(C)c(C)c23)cc1	u	u	n	u	n
Cc1ccc2sc(N(Cc3cccnc3)C(=O)CCOc3ccccc3)nc2c1C	n	n	x	n	x
CCN(CC)c1ccc(/C=N/NC(=O)c2c[nH]c3ccccc23)cc1	n	12.6µM[quencher]	n	5.01µM	n
CN(C)c1ccc(/C=N/Nc2ccc(-n3ccnc3)nn2)cc1	n	u	n	5.01µM	n
O=C(O)CCCCCn1c(SCC(=O)c2ccc(O)c(O)c2)nc2ccsc2c1=O	n	n	n	u	10µM
CC1CCC/C(=C\Nc2ccc(O)cc2)C1=O (configuration not stated)	u	u	-38	18µM	u
O=C(Nc1ccc(Cl)cc1)Nc1nc(-c2ccccc2O)cs1	u	3.5µM[quencher]	n	n	n
O=C(c1ccco1)[C@@H]1[C@@H]2C(=O)N(c3ccccc3)C(=O)[C@@H]2C2c3ccccc3C=CN21 (some centres not stated)	u	n	-47	25µM	u
COc1ccc(Cn2c(=O)c3oc4ccccc4c3n(Cc3cccc(C(F)(F)F)c3)c2=O)cc1	n	n	x	n	x
N#C/C(=C(/O)c1cc2ccccc2o1)c1nc2ccccc2s1	u	u	n	6.31µM	n
N#Cc1cccc(-c2nc3cnc(N4CCOCC4)nc3n(C[C@H]3CCCO3)c2=O)c1	x	x	n	x	x
CC(=O)C(Cl)C(=O)Nc1ccccc1 (configuration not stated)	u	n	n	25.1µM	n
CCc1ccc(S(=O)(=O)ON2C(=O)c3ccccc3C2=O)cc1	u	n	n	16µM	u
CCn1c(-c2ccccc2O)n[nH]c1=S	n	n	n	n	n
Fc1ccc(/C=N/NC2=Nc3cccc4cccc2c34)cc1	n	u	n	2.2µM	n
SMILES	Tau fibril FP	Tau fluor cs	FBPA coupling cs	Tau ThT inhib	KDM4E inh
CC1(C)CCc2c([nH]c3ccccc3c2=O)O1	n	n	n	n	n
O=C1c2ccccc2C(=O)C1c1ccc2ccccc2n1	n	n	n	2.24µM	n
CCCOc1ccc(CN2C(=O)C(=O)c3cccc(C)c32)cc1	n	n	x	17.8µM	x
O=C(O)c1ccc(-c2nc(-c3ccccc3)c(-c3cccs3)[nH]2)cc1	u	n	n	x	u
COc1ccc(OC)c(CNS(=O)(=O)c2cc(-c3onc(C)c3C)ccc2C)c1	n	n	x	n	x
CCN(CC)c1ccc(NS(=O)(=O)c2ccc(-c3coc(C)n3)cc2)c(C)c1	n	u	x	u	x
Cc1cc2c(cc1S(=O)(=O)N(CCN(C)C)Cc1ccccc1)OCC(=O)N2	n	n	x	n	x
CCOC(=O)C1=C(C)N=c2s/c(=C\c3cccc(OCC(=O)O)c3)c(=O)n2C1c1ccccc1OC (configuration not stated)	x	x	n	x	x
CCCC[C@@H]1CCCO[C@@](C(=O)NCc2ccc(S(C)(=O)=O)cc2)(C(F)(F)F)C1	x	x	n	x	x
Nc1cc([N+](=O)[O-])ccc1O	n	n	n	n	n
CC(C)NCC(O)Cn1c2c(c3ccccc31)CCc1c-2cnn1-c1ccccc1 (configuration not stated)	n	u	n	15.8µM	u
COC(=O)c1cc(OC)c(OC)cc1NCC(=O)Nc1cccc(C(F)(F)F)c1	u	18µM[quencher]	n	u	u
O=S(=O)(c1ccccc1)N1CCN=C1SCc1ccccc1Cl	n	u	-40.0	n	n
CCN(CC)c1ccc(C=N/C(C#N)=C(\N)C#N)cc1	u	n	n	2µM	n
Nc1ncnc2c1ncn2[C@@H]1O[C@H](C(=O)N2CCN(CC(=O)Nc3cccc4c3CNC4=O)CC2)[C@@H](O)[C@H]1O	x	x	n	x	x
CCC(Sc1nc(-c2ccccc2)[nH]c1S(=O)(=O)c1ccc(C)cc1)C(=O)O (configuration not stated)	n	n	x	n	x
CCN1CCOC(=O)C1CC(=O)Nc1cc(C)ccc1OC (configuration not stated)	n	n	x	u	x
COc1ccc(-c2cc(-c3ccc(OC)c(OC)c3)n[nH]2)c(O)c1	n	16µM[quencher]	n	n	u
O=[N+]([O-])c1cc(-c2ccc(/C=N/c3nc4ccccn4c3-c3ccco3)o2)ccc1Cl	u	25µM[quencher]	n	11µM	u
O=C(C1=C(c2ccccc2)C(=O)c2ccccc2C1=O)c1ccccc1	n	n	-62	n	n
Cc1cc(/C=C2/NC(=O)N(Cc3ccccc3F)C2=O)c(C)n1C(C)C	n	n	n	u	18µM
Oc1ccc(NCc2ccc(OCc3ccccc3Cl)cc2)cc1	u	7.9µM[quencher]	x	14µM	x
C=CC(C)(C)c1[nH]c2ccccc2c1C1=C(O)C(=O)C(c2c[nH]c3c(CC=C(C)C)cccc23)=C(O)C1=O	u	15.8µM[quencher]	n	14.1µM	25.1µM
COC(=O)C1=C(C)N(c2cc(C)cc(C)c2)/C(=C/c2ccc(O)cc2)C1=O	n	n	n	32µM	n
Nc1cc2nn(-c3ccccc3)nc2cc1Cl	u	u	-44	3.5µM	u
SMILES	Tau fibril FP	Tau fluor cs	FBPA coupling cs	Tau ThT inhib	KDM4E inh
O=C(CSc1nnc(-c2ccccc2)o1)c1nnc(-c2ccccc2)o1	u	u	n	16µM	u
COc1ccc(S(=O)(=O)Nc2cc(SCC(=O)O)c(O)c3ccccc23)cc1	x	x	-47.2	x	x
CCOC(=O)N1CCN(C(=O)Nc2sc3nc4n(c(=O)c3c2C)CCC(C)CC4)CC1 (configuration not stated)	n	n	n	u	n
O=C(CCl)Nc1ccc(-c2ccccc2)cc1	n	n	n	n	n
CSc1nc(/C=C2\C=Nc3ccccc32)c(O)n1C	n	u	n	11µM	n
Oc1ccccc1-c1csc(-c2ccccc2)n1	n	n	n	n	n
CCOc1ccc(CCNC(=O)CCN2N=C(c3ccc(OC)cc3)CCC2=O)cc1OCC	n	n	x	n	x
Clc1ccc(Cn2c(/C=C/c3ccco3)nc3ccccc32)cc1	n	n	n	u	u
CC[C@H](C)[C@H](NC(=O)[C@H](CCC(=O)O)NC(=O)[C@@H](N)CO)C(=O)N[C@@H](CCC(N)=O)C(=O)N[C@@H](CC(C)C)C(=O)N[C@@H](CCSC)C(=O)N[C@@H](Cc1cnc[nH]1)C(=O)N[C@@H](CC(N)=O)C(=O)N[C@@H](CC(C)C)C(=O)NCC(=O)N[C@@H](CCCCN)C(=O)N[C@@H](Cc1cnc[nH]1)C(=O)N[C@@H](CC(C)C)C(=O)N[C@@H](CC(N)=O)C(=O)N[C@@H](CO)C(=O)N[C@@H](CCSC)C(=O)N[C@@H](CCC(=O)O)C(=O)N[C@@H](CCCNC(=N)N)C(=O)N[C@H](C(=O)N[C@@H](CCC(=O)O)C(=O)N[C@@H](Cc1c[nH]c2ccccc12)C(=O)N[C@@H](CC(C)C)C(=O)N[C@@H](CCCNC(=N)N)C(=O)N[C@@H](CCCCN)C(=O)N[C@@H](CCCCN)C(=O)N[C@@H](CC(C)C)C(=O)N[C@@H](CCC(N)=O)C(=O)N[C@@H](CC(=O)O)C(=O)N[C@H](C(=O)N[C@@H](Cc1cnc[nH]1)C(=O)N[C@@H](CC(N)=O)C(=O)N[C@@H](Cc1ccccc1)C(=O)O)C(C)C)C(C)C	x	x	n	x	x
Oc1ccc(-c2csc(-c3ccccc3)n2)cc1O	n	15.8µM[quencher]	n	10µM	u
